Experimental data: PubChem BioAssay AID2603 (Johns Hopkins Ion Channel Center, 2010)
Measured potencies and affinities stand elsewhere.

Target: Potassium voltage-gated channel subfamily KQT member 2 (Rattus norvegicus) (UniProt O88943)
Assay: KCNQ2 channel potentiators, dose response, mechanism study for KCNQ2 potentiator project, cell-based, automated electrophysiology (AID 2603)
Details: KCNQ2-CHO cells, automated patch clamp current potentiation; at 30 µM (top of the series)

Potassium voltage-gated channel subfamily KQT member 2 (Rattus norvegicus), sequence (O88943 whole entry, looked up): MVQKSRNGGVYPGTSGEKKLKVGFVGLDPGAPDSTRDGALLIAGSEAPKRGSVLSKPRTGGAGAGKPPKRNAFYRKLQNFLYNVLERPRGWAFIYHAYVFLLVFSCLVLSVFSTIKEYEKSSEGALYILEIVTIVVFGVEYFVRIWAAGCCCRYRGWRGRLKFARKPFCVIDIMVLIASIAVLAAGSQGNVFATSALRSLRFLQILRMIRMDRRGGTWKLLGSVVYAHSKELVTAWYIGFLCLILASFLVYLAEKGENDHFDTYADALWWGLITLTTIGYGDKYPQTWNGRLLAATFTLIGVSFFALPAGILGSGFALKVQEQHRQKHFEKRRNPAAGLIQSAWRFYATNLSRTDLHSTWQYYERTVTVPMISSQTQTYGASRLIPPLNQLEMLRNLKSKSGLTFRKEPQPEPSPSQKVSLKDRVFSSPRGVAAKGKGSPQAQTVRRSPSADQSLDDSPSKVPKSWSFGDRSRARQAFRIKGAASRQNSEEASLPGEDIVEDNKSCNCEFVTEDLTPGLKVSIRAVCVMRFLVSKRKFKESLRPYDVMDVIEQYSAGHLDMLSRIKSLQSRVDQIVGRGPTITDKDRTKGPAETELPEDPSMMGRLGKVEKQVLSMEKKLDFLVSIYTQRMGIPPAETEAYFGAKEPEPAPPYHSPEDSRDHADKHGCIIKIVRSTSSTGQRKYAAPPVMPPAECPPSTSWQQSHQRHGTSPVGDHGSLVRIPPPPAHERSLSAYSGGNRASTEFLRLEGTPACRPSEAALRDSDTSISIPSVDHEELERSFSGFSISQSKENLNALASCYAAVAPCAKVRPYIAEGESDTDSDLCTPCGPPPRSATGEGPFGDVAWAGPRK

Structure (SMILES): O=c1[nH]sc2cc(F)ccc12
- potentiation: 102
